Bioassay records from PubChem.
G9a block: inhibitors of human histone lysine methyltransferase G9a | AID 504332 | Potency, µM (highest dose often 102 µM), usual class: inhibitors | 350,000 tested, 8.8% active | G9a H3K9 monomethylation, AlphaScreen, 2 h; further: nearly all actives have a fitted effect of over 75% in size
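Step 1: enzyme (final 20 nM) with compound, 15 min RT. Step 2: substrate peptide 500 nM and SAM 20 uM, 2 h RT. Step 3: anti-H3K9me1 antibody and AlphaScreen beads, 10 min, then plate read.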
BAZ2B block: BAZ2B (human) inhibition; Q9UIF8; 360,000 tested, 4.4% active; Potency, µM (titrated, usually from 114 µM), usual class: inhibitors; AlphaScreen BAZ2B-H3K14Ac peptide displacement; further: nearly all actives have a fitted effect of over 60% in size
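AlphaScreen displacement: compounds (up to 110uM) incubated 30 min at room temperature with a preformed 50 nM BAZ2B/50 nM biotinylated H3K14Ac peptide complex in PBS pH 7.4 with Tween-20. Donor and acceptor beads at 10 ug/mL final added, 20 min light-protected before reading.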
HP1b binding inh: inhibitors of HP1-beta chromodomain binding to methylated histone tails. AlphaScreen HP1-beta / biotin-H3K9me3 peptide binding. Potency, µM (highest dose often 114 µM), hits mostly inhibitors. 390,000 tested, 0.56% active; further: nearly all actives have a fitted effect of over 70% in size
Target sequence (P83916 whole entry, looked up): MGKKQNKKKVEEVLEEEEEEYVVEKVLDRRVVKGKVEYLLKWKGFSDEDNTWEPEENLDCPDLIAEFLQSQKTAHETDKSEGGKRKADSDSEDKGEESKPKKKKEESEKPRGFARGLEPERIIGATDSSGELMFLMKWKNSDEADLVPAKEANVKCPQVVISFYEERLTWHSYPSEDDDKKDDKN
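Compound inhibition of the preformed complex between 50 nM HP1-beta and 50 nM biotinylated H3K9me3 peptide was read by AlphaScreen. Buffer was PBS pH 7.4 with 0.01% Tween-20. Incubations ran 30 min at room temperature, with 10 ug/mL donor/acceptor beads.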
JMJD2A Tudor inh: JMJD2A Tudor domain (human) inhibition; 390,000 tested, 4.4% active; Potency, µM (titrated, usually from 114 µM), actives largely listed as inhibitors; AlphaScreen JMJD2A-Tudor / H3K4me3 peptide binding; AID 504339; O75164; further: nearly all actives have a fitted effect of over 50% in size
PLK1 PBD inh: inhibitors of human PLK1 polo-box domain binding; P53350; 360,000 tested, 2.8% active; Plk1 PBD binding of FITC phosphopeptide, fluorescence polarization; Potency, µM, usual class: inhibitors; further: series mostly up to about 57 µM; nearly all actives have a fitted effect of over 65% in size
VDR inh: inhibitors of human vitamin D receptor | P11473 | VDR-SRC2-3 peptide fluorescence polarization, 2 h | Potency, µM, most hits filed as inhibitors | 400,000 tested, 0.93% active | AID 504847
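Signal is fluorescence polarization, reporting how far test compounds block the interaction of VDR with the SRC2-3 coregulator peptide after a 2 h room-temperature incubation.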
JMJD2E inh-1: blocks human JMJD2E demethylase activity | AID 493212 | JMJD2E demethylase, FDH-coupled NADH fluorescence | shares compounds with BAZ2B block | 130 tested, 89% active | Potency, µM (series often up to 57 µM), most hits filed as inhibitors
Target sequence (B2RXH2 1-337 limits assumed): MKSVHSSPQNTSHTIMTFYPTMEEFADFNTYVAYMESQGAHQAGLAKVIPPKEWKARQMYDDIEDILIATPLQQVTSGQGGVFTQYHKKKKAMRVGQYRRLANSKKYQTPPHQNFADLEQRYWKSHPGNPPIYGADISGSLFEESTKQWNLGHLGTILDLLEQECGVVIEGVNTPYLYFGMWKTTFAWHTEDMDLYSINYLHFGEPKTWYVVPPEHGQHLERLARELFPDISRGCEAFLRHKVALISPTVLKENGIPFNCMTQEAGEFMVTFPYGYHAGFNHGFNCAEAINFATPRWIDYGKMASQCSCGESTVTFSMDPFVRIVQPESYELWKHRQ
ME-1 growth: reduces ME-1 leukemia cell proliferation; ME-1 cell proliferation, ATP luminescence, 48 h; Potency, µM (doses to about 56.1 µM), most hits filed as inhibitors; 140 tested, 20% active; shares compounds with BAZ2B block
JMJD2E inh-2: confirmation of inhibitors of human JMJD2E demethylase; Recombinant JMJD2E, FDH-coupled NADH fluorescence (FDH is formaldehyde dehydrogenase); 140 tested, 93% active; Potency, µM (highest dose often 56.8 µM), actives largely listed as inhibitors; AID 2677; shares compounds with JMJD2A Tudor inh
FDH inh: blocks Pseudomonas putida formaldehyde dehydrogenase, flagging JMJD2E artifacts. 140 tested, 10% active. Potency, µM (series often up to 56.7 µM), usual class: inhibitors. FDH enzyme assay, NADH fluorescence kinetic. shares compounds with JMJD2A Tudor inh
JMJD2E MS inh: inhibitors of human JMJD2E demethylase. shares compounds with JMJD2A Tudor inh. recombinant JMJD2E demethylation, MALDI-TOF-MS. Potency, µM, usual class: inhibitors. 45 tested, 90% active. AID 2688;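 active means compounds whose IC50 for blocking JMJD2E demethylation is below 100 µM; inconclusive means dose dependent effect but IC50 above 100 µM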
TbPYK inh: confirmation of Trypanosoma brucei pyruvate kinase inhibitors; shares compounds with PLK1 PBD inh; recombinant TbPYK, Kinase-Glo ATP luminescence; Potency, µM (titrated, usually from 76.9 µM), usual class: inhibitors; 890 tested, 67% active; AID 720569; further: nearly all actives have a fitted effect of over 70% in size
TbPYK ADP-Glo: inhibits T. brucei pyruvate kinase in orthogonal ADP-Glo assay; shares compounds with PLK1 PBD inh; Potency, µM (doses to about 76.9 µM), hits mostly inhibitors; recombinant TbPYK, ADP-Glo luminescence, 60 min; AID 720584; 890 tested, 62% active; further: nearly all actives have a fitted effect of over 75% in size
Hits are given with their value; [ ] = remark or other dose. Compounds with a hit are over-represented: about 11% of the library has one in this group of screens. Unless noted, the call rests on the fitted dose curve; in most records, active means well fitted curve in the direction sought with a large enough effect; inconclusive means small, poorly fitted or top-dose-only effect, or another doubt; inactive means no such curve, though single readings can be large; an effect the other way counts as inactive or inconclusive.

For COC(=O)c1cc(OC)c(OC)cc1NC(=O)c1cccc(OC)c1OC the results were G9a block inactive[12.7 µM], BAZ2B block inactive, HP1b binding inh inactive, JMJD2A Tudor inh inactive, PLK1 PBD inh inactive and VDR inh inactive.
`CC1=NN(c2ccccc2)C(=O)/C1=C/C=C/c1ccc(N(C)C)cc1` gave G9a block 2µM, BAZ2B block 2µM, HP1b binding inh 2.51µM, JMJD2A Tudor inh 2.51µM, PLK1 PBD inh inactive, VDR inh 79.4µM, ME-1 growth inconclusive, TbPYK inh 25.1µM and TbPYK ADP-Glo inactive.
`Cc1cccc(C)c1NCC(=O)N1CCN(Cc2ccccc2)CC1` gave G9a block inactive[2.33 µM], BAZ2B block inactive, HP1b binding inh inactive, JMJD2A Tudor inh inactive, PLK1 PBD inh inactive and VDR inh inactive.
Screening O=[N+]([O-])c1cccc(CN(CCO)Cc2ccccc2)c1 returned BAZ2B block inactive, HP1b binding inh inactive, JMJD2A Tudor inh inactive, PLK1 PBD inh inactive and VDR inh inactive.
For O=[N+]([O-])c1ccccc1NCc1ccc(O)c2ncccc12 the results were JMJD2A Tudor inh inconclusive, JMJD2E inh-1 4.47µM, JMJD2E inh-2 10.2µM, FDH inh inactive and JMJD2E MS inh 12.2.
Oc1ccc(CCc2ccccc2)c2cccnc12 was read as JMJD2A Tudor inh 44.7µM, JMJD2E inh-1 7.08µM, JMJD2E inh-2 9.13µM, FDH inh inactive and JMJD2E MS inh 89.5.
For Oc1c(CNc2ccccc2)cc(COCc2ccccc2)c2cccnc12 the results were G9a block inactive[12.7 µM], BAZ2B block 50.1µM, HP1b binding inh inactive, JMJD2A Tudor inh inactive, VDR inh inactive, JMJD2E inh-1 11.5µM, JMJD2E inh-2 7.94µM and FDH inh inactive.
COCCNC(=O)C1(C)CCCN(CCSc2ccccc2)C1 (stereo not given) was read as PLK1 PBD inh inactive.
`Oc1ccc(CNc2cccc(C(F)(F)F)c2)c2cccnc12` gave G9a block 1.41µM, BAZ2B block 22.4µM, JMJD2E inh-1 7.94µM, JMJD2E inh-2 7.94µM and FDH inh inactive.
Screening COC(=O)c1ccc(OC(C)=O)c2ncccc12 returned JMJD2E inh-1 12.9µM, JMJD2E inh-2 14.5µM and FDH inh inactive.
CN(C)c1ccc(/C=C2\SC(=O)N(CC(O)Cn3c4ccccc4c4ccccc43)C2=O)cc1 (stereo not given) was read as G9a block inactive, BAZ2B block inactive, HP1b binding inh inactive, JMJD2A Tudor inh inactive, PLK1 PBD inh inconclusive and VDR inh inactive.
`Oc1ccc(CNc2cccnc2)c2cccnc12` gave JMJD2A Tudor inh 22.4µM, JMJD2E inh-1 6.46µM, JMJD2E inh-2 12.9µM, FDH inh inactive and JMJD2E MS inh 26.3.
`Oc1ccc(COc2ccccc2Cl)c2cccnc12` gave JMJD2A Tudor inh 79.4µM, JMJD2E inh-1 12.6µM, JMJD2E inh-2 12.6µM and FDH inh inactive.
